Results taken from PubChem BioAssay (Tox21).
Records with an inconclusive call do not appear. The source made the active and inactive calls. Calls come from the whole dose curve; as a rule, active = well fitted curve in the direction sought with a large enough effect in the repeat runs; inconclusive = weak or mixed curves; inactive = no such curve, though single readings can be large; an effect the other way counts as inactive or inconclusive.

Columns and labels:
[1] = qHTS RealTime-Glo MT Cell Viability Assay in HepG2 cells - 40 hour (AID 1224870); note: nearly all actives have a fitted effect of over 50% in size
In short: (§1)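 HepG2 cells mixed with RealTime-Glo MT reagents (NanoLuc plus cell-permeant prosubstrate) were seeded at 600 cells/well, incubated 5 h at 37 C/5% CO2, then pinned with compounds in DMSO; nonlytic luminescence tracked viability during 40 h treatment.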

[2] = A CellTox Green Cytotoxicity Assay to monitor cytotoxicity in HEK293 cells - 40 hour (AID 1224871); note: nearly all actives have a fitted effect of over 45% in size
In short: (§2)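 Fluorescence intensity, read at 0, 8, 16, 24, 32 and 40 h of compound treatment, reflected dye binding to DNA of dead HEK293 cells; compounds (23 nL, DMSO) were added 5 h after plating cells with reagent.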

[3] = qHTS RealTime-Glo MT Cell Viability Assay in HEK293 cells - 16 hour (AID 1224872); note: top concentration of the series differs between compounds; nearly all actives have a fitted effect of over 50% in size
In short: (§3)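 Cells + reagent dispensed (600 cells/well, HEK293) → 5 h at 37 C/5% CO2 → 23 nL compound in DMSO pinned → 40 h at 37 C → luminescence read at 0, 8, 16, 24, 32, 40 h.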

[4] = qHTS RealTime-Glo MT Cell Viability Assay in HepG2 cells - 8 hour (AID 1224873); note: nearly all actives have a fitted effect of over 55% in size
In short: as §1

[5] = qHTS RealTime-Glo MT Cell Viability Assay in HEK293 cells - 40 hour (AID 1224874); settings: RealTime-Glo luminescence; max response: active compounds read low; note: nearly all actives have a fitted effect of over 50% in size
In short: (§4)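 Viable HEK293 cells reduce a cell-permeant prosubstrate; the product diffuses out and is consumed by NanoLuc in the medium to give light. Compounds went in after a 5 h incubation and plates were read over the treatment course.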

[6] = A CellTox Green Cytotoxicity Assay to monitor cytotoxicity in HEK293 cells - 24 hour (AID 1224875); note: series mostly up to about 77 µM; nearly all actives have a fitted effect of over 45% in size
In short: as §2

[7] = A CellTox Green Cytotoxicity Assay to monitor cytotoxicity in HepG2 cells - 16 hour (AID 1224876); note: nearly all actives have a fitted effect of over 45% in size
In short: (§5)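 Using 1536-well format, dye-containing HepG2 suspension was seeded, allowed 5 h at 37 C/5% CO2, dosed by pintool with compounds, positive and negative controls, and imaged for fluorescence across 40 h.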

[8] = qHTS RealTime-Glo MT Cell Viability Assay in HepG2 cells - 32 hour (AID 1224877); note: nearly all actives have a fitted effect of over 55% in size
In short: (§6)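 Real-time, nonlytic viability: 600 HepG2 cells/well mixed with NanoLuc enzyme plus prosubstrate; 5 h settle, compound (DMSO) added by pintool; luminescence monitored over 40 h at 37 C.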

[9] = A CellTox Green Cytotoxicity Assay to monitor cytotoxicity in HepG2 cells - 24 hour (AID 1224878); note: nearly all actives have a fitted effect of over 45% in size
In short: as §5

[10] = A CellTox Green Cytotoxicity Assay to monitor cytotoxicity in HepG2 cells - 40 hour (AID 1224879); note: nearly all actives have a fitted effect of over 40% in size
In short: as §5

[11] = qHTS RealTime-Glo MT Cell Viability Assay in HEK293 cells - 0 hour (AID 1224880)
In short: as §4

[12] = A CellTox Green Cytotoxicity Assay to monitor cytotoxicity in HEK293 cells - 32 hour (AID 1224881); note: nearly all actives have a fitted effect of over 40% in size; note: potency is the fitted concentration of half-maximal effect
In short: as §2

[13] = A CellTox Green Cytotoxicity Assay to monitor cytotoxicity in HepG2 cells - 0 hour (AID 1224882); note: nearly all actives have a fitted effect of over 35% in size
In short: as §5

[14] = A CellTox Green Cytotoxicity Assay to monitor cytotoxicity in HepG2 cells - 32 hour (AID 1224883); note: nearly all actives have a fitted effect of over 50% in size
In short: as §5

[15] = A CellTox Green Cytotoxicity Assay to monitor cytotoxicity in HEK293 cells - 8 hour (AID 1224884); note: nearly all actives have a fitted effect of over 35% in size
In short: as §2

[16] = qHTS RealTime-Glo MT Cell Viability Assay in HEK293 cells - 24 hour (AID 1224886)
In short: as §3

[17] = qHTS RealTime-Glo MT Cell Viability Assay in HEK293 cells - 8 hour (AID 1224887)
In short: as §4

[18] = A CellTox Green Cytotoxicity Assay to monitor cytotoxicity in HEK293 cells - 16 hour (AID 1224888); note: nearly all actives have a fitted effect of over 35% in size
In short: as §2

[19] = qHTS RealTime-Glo MT Cell Viability Assay in HepG2 cells - 0 hour (AID 1224889); note: nearly all actives have a fitted effect of over 50% in size
In short: as §6

[20] = qHTS RealTime-Glo MT Cell Viability Assay in HepG2 cells - 16 hour (AID 1224885); note: nearly all actives have a fitted effect of over 50% in size
In short: as §6
% is set by controls: 0 for no effect and ±100 for the full control effect.

CCCCOCCOC(=O)c1cccnc1
inactive: Potency [1] | Potency [2] | Potency [3] | Potency [4] | max response [5] 0.954% | Potency [6] | Potency [7] | Potency [8] | Potency [9] | Potency [10] | Potency [11] | Potency [12] | Potency [13] | Potency [14] | Potency [15] | Potency [16] | Potency [17] | Potency [18] | Potency [19]

C1CCCCC1
inactive: Potency [1] | Potency [2] | Potency [3] | Potency [4] | max response [5] 1.11% | Potency [6] | Potency [7] | Potency [8] | Potency [9] | Potency [10] | Potency [11] | Potency [12] | Potency [13] | Potency [14] | Potency [16] | Potency [17] | Potency [18] | Potency [19]

CC(C)(O)CCc1ccccc1
inactive: Potency [1] | Potency [2] | Potency [3] | Potency [4] | max response [5] -8.47% | Potency [6] | Potency [7] | Potency [8] | Potency [9] | Potency [10] | Potency [11] | Potency [12] | Potency [13] | Potency [14] | Potency [20] | Potency [16] | Potency [18] | Potency [19]

NC(=O)c1ccccc1[N+](=O)[O-]
active: Potency [12] 1780 nM
inactive: Potency [1] | Potency [2] | Potency [3] | Potency [4] | max response [5] 13.7% | Potency [6] | Potency [7] | Potency [8] | Potency [9] | Potency [10] | Potency [11] | Potency [13] | Potency [15] | Potency [20] | Potency [16] | Potency [17] | Potency [19]

SCCc1cnccn1
inactive: Potency [1] | Potency [2] | Potency [3] | Potency [4] | max response [5] 10.1% | Potency [6] | Potency [7] | Potency [8] | Potency [9] | Potency [10] | Potency [11] | Potency [12] | Potency [13] | Potency [14] | Potency [15] | Potency [20] | Potency [16] | Potency [17] | Potency [18] | Potency [19]

CC(C)COC(=O)COc1cc(Cl)c(Cl)cc1Cl
inactive: Potency [1] | Potency [2] | Potency [3] | Potency [4] | max response [5] -15.9% | Potency [6] | Potency [7] | Potency [8] | Potency [9] | Potency [10] | Potency [11] | Potency [12] | Potency [13] | Potency [14] | Potency [15] | Potency [20] | Potency [16] | Potency [17] | Potency [18] | Potency [19]

CS(=O)(=O)c1ccc([C@@H](C[C@H]2CCC(=O)C2)C(=O)Nc2cnccn2)cc1Cl
inactive: Potency [1] | Potency [2] | Potency [3] | Potency [4] | max response [5] 0.0186% | Potency [6] | Potency [7] | Potency [8] | Potency [9] | Potency [10] | Potency [11] | Potency [12] | Potency [13] | Potency [14] | Potency [15] | Potency [20] | Potency [16] | Potency [17] | Potency [18] | Potency [19]

COc1ccc(CCN(C)CCCN2CCc3cc(OC)c(OC)cc3CC2=O)cc1OC
inactive: Potency [1] | Potency [2] | Potency [3] | Potency [4] | max response [5] 9.42% | Potency [6] | Potency [7] | Potency [8] | Potency [9] | Potency [10] | Potency [11] | Potency [12] | Potency [13] | Potency [14] | Potency [15] | Potency [20] | Potency [16] | Potency [17] | Potency [18] | Potency [19]

Cc1cccc2sc(N)nc12
inactive: Potency [1] | Potency [2] | Potency [3] | Potency [4] | max response [5] 25.1% | Potency [6] | Potency [7] | Potency [8] | Potency [9] | Potency [10] | Potency [11] | Potency [12] | Potency [13] | Potency [14] | Potency [20] | Potency [16] | Potency [18] | Potency [19]

CCCCOC(=O)CCCCC(=O)OCCCC
inactive: Potency [1] | Potency [2] | Potency [3] | Potency [4] | max response [5] 0.321% | Potency [6] | Potency [7] | Potency [8] | Potency [9] | Potency [10] | Potency [11] | Potency [12] | Potency [13] | Potency [15] | Potency [20] | Potency [16] | Potency [17] | Potency [18] | Potency [19]

C=CC(=O)NC(C)C
inactive: Potency [1] | Potency [2] | Potency [3] | Potency [4] | max response [5] 9.7% | Potency [6] | Potency [7] | Potency [8] | Potency [9] | Potency [10] | Potency [11] | Potency [12] | Potency [13] | Potency [14] | Potency [15] | Potency [20] | Potency [16] | Potency [17] | Potency [18] | Potency [19]

CCCCCCOC(=O)CCCCC
inactive: Potency [1] | Potency [2] | Potency [3] | Potency [4] | max response [5] 0.369% | Potency [6] | Potency [7] | Potency [8] | Potency [9] | Potency [10] | Potency [11] | Potency [12] | Potency [13] | Potency [14] | Potency [15] | Potency [20] | Potency [16] | Potency [17] | Potency [18] | Potency [19]

Cc1cccc(C)c1NC(=O)c1cc(S(N)(=O)=O)c(Cl)cc1O
inactive: Potency [1] | Potency [2] | Potency [3] | Potency [4] | max response [5] 1.94% | Potency [6] | Potency [7] | Potency [8] | Potency [9] | Potency [10] | Potency [11] | Potency [12] | Potency [13] | Potency [14] | Potency [15] | Potency [20] | Potency [16] | Potency [17] | Potency [18] | Potency [19]
